Bioassay records deposited in PubChem BioAssay by Johns Hopkins Ion Channel Center.
An excerpt weighted towards active compounds, which were near 2.4% of everything screened.
TMEM16A inh: inhibitors of mouse TMEM16A calcium-activated chloride channel; Q8BHY3; HEK293 TMEM16A/YFP iodide influx fluorescence, ionomycin; normalized B-score (activity score, 25-100; higher = stronger inhibition) at 10 µM; 1.2% of 310,000 active;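 active = ratio plate-corrected score three or more library SD toward inhibition, starting fluorescence score within five deviations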;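 also: score derived from kinetic fluorescence span divided by baseline fluorescence per well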
CHT allo act: allosterically activates the human high affinity choline transporter; B-score at 10 µM; 0.49% of 310,000 active; Q9GZV3; CHT-expressing cells, membrane potential dye, choline EC20; hits give high values; LV-AA mutant CHT in HEK293 cells; AID 488977;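 active = initial fluorescence not abnormally high and integrated response B-score, plate-corrected, over 3 SD above library mean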
Target sequence (Q9GZV3 whole entry, looked up): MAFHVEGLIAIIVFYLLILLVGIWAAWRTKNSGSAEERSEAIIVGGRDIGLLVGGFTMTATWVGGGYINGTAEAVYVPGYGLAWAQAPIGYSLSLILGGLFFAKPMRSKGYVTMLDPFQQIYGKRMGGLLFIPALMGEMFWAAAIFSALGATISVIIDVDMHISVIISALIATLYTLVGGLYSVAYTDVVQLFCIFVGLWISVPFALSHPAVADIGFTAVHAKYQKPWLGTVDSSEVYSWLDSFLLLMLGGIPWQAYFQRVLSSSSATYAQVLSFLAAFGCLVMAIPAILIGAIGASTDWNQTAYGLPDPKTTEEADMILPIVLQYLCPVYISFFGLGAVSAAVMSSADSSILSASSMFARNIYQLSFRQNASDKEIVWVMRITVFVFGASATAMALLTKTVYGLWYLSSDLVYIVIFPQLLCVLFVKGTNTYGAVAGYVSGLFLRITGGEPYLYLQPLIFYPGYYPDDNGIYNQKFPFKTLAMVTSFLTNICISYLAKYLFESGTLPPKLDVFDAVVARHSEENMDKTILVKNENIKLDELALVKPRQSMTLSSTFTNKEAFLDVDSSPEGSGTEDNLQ
TMEM16A act: activators or potentiators of mouse TMEM16A chloride channel; Q8BHY3; HEK293 TMEM16A/YFP-H148Q/I152L, iodide quench fluorescence; hits give low values; B-score at 10 µM; 0.3% of 340,000 active; AID 623877;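 active = fluorescence-ratio B-score plate-corrected deviation score at least 3 library SD below zero, with starting fluorescence score within 5 deviations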;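 also: channel opened by trigger with iodide after compound preincubation; score built on the fluorescence ratio of max minus min over baseline; more negative score means more quench and so TMEM16A activation or potentiation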
CHT inh: human CHT choline transport inhibition | Q9GZV3 | CHT-expressing cells, membrane potential dye, choline response; hits give low values | B-score at 10 µM | 0.86% of 310,000 active | AID 488975;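 active = B-score over 3 SD under the library average, and starting fluorescence ratio not unusually high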;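 also: choline stimulus applied at its EC90 after an EC20 pre-addition; B-score computed on integrated fluorescence ratio after choline addition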
Of the large screens only hits and unclear results are named; the others gave an inactive call.

COc1ccc(N(CC(=O)Nc2ccc(C)cc2)S(=O)(=O)c2c(C)noc2C)cc1	none
CCN(CC(=O)Nc1cc(Cl)ccc1C)C(=O)c1ccc(=O)n(Cc2ccccc2)n1	none
COc1ccccc1N1CCN(C(=O)CSc2nc3ccccc3[nH]2)CC1	TMEM16A inh 25
Cc1noc(C)c1NC(=O)Nc1ccc2c(c1)C(=O)N([C@H](C)CO)C[C@H](C)[C@@H](CN(C)C(=O)Nc1ccc3c(c1)OCO3)O2	none (no result: TMEM16A inh, CHT allo act, CHT inh)
CCOC(=O)C1(CCOc2ccccc2)CCN(Cc2ccncc2)CC1	none
Cc1cc(C(C)(C)CC(C)(C)C)ccc1OCCOCC[N+](C)(C)Cc1ccccc1	TMEM16A inh 100
O=S(=O)(Cc1ccccc1Cl)NCc1ccccc1	none
CC1Sc2ccc(S(=O)(=O)CCC(=O)NCc3ccccc3)cc2NC1=O (stereo not given)	none
Cc1cc(C)nc(SCc2nnc(SCC(=O)Nc3nc(-c4ccccc4)cs3)n2C)n1	none
NS(=O)(=O)c1ccc(NC(=O)COC(=O)c2ncc(Cl)c(Cl)c2Cl)cc1	TMEM16A act -5 (no result: TMEM16A inh, CHT allo act, CHT inh)
CCc1ccc(S(=O)(=O)NC2CC(C)(C)NC(C)(C)C2)cc1	none
COc1ccccc1CNC(=O)CS(=O)(=O)c1ccccc1	none
Cc1nn(CCc2nn[nH]n2)c2nc(-c3ccc(Br)cc3)cc(C(F)(F)F)c12	TMEM16A inh 100
COc1ccc(C(=O)C2CCCN(C(=O)c3ccc4cc[nH]c4c3)C2)c(C)c1 (stereo not given)	TMEM16A act -13
NC(=O)c1cc2cc(Br)ccc2oc1=NCc1ccccc1	TMEM16A act -8.5
COC(=O)c1c(NC(=O)CSc2nnc3ccccn23)sc2c1CCC2	none
O=C(OCc1nc2scc(-c3ccccc3)c2c(=O)[nH]1)c1cccc([N+](=O)[O-])c1	none
CCOc1ccc(N2C(=O)CC(NCCNc3ccc([N+](=O)[O-])cn3)C2=O)cc1 (stereo not given)	TMEM16A inh 25
Cc1cccc(Oc2ncnc3onc(C)c23)c1C	none
O=C(COC(=O)Cc1ccsc1)NCc1ccccc1	none
CCN(CC)S(=O)(=O)c1ccc(C(=O)Nc2ccc(OCC(=O)N3CCOCC3)cc2)cc1	TMEM16A act -12
Cc1ccc(C(=O)O)cc1-n1c(=O)n(Cc2ccccc2)c(=O)c2[nH]cnc21	none
CC(C)C[C@H](NC(=O)[C@H](Cc1ccccc1)n1c(=O)[nH]c2ccccc2c1=O)C(=O)N1CCC(C(=O)O)CC1	TMEM16A act -13
CCN1CCN(c2c(Cl)cccc2NC(=O)c2ccc([N+](=O)[O-])o2)CC1	CHT allo act 7.1
C/C(=N/NC(=O)CSc1nc2ccccc2s1)c1ccncc1	none
C=CCn1c(SCc2ccc(C(=O)Nc3nccs3)cc2)nnc1-c1ccc(C)c(Cl)c1	TMEM16A inh 25
CC(=O)n1cc(Nc2ccc([N+](=O)[O-])cc2)c2ccccc21	none
CC(C(=O)Nc1ccccc1)c1ccc(-c2ccccc2)c(F)c1 (stereo not given)	TMEM16A inh 100
CCOc1cc(S(=O)(=O)n2nc(C)cc2C)ccc1Br	none
O=[N+]([O-])c1cc(C(F)(F)F)ccc1NCCNC(=S)Nc1ccc(Cl)cc1	TMEM16A inh 100
Cn1cc(/C=C2\SC(=O)NC2=S)c2ccccc21	TMEM16A act -4.6
CCOc1ccc(NS(=O)(=O)c2cc(NC(=O)CCS(=O)(=O)c3ccc(C)cc3)ccc2OC)cc1	CHT inh -5.1
CCOC(=O)C(C(=O)NCc1ccc(F)cc1)c1ncc(C(F)(F)F)cc1Cl (stereo not given)	none
CCn1cc(C(=O)N[C@H](C(=O)NCCCN2CCOCC2)C(C)C)c(=O)c2cc3c(cc21)OCO3	none
CC(C)(C)c1ccc(C(=O)NC(=S)NNC(=O)c2cccs2)cc1	TMEM16A inh 100
Cc1nc2sccn2c1-c1csc(NCc2ccccc2)n1	TMEM16A inh 25
c1ccc(CCCN2CCN(c3ccccn3)CC2)cc1	none
CCOC(=O)c1cc([N+](=O)[O-])sc1NC(=O)c1ccc(S(=O)(=O)N2CC3(C)CC2CC(C)(C)C3)cc1 (stereo not given)	TMEM16A act -26
CCOC(=O)/C(=C\c1cccnc1)C(=O)c1cc(C(C)=O)c(Nc2ccccc2)s1	TMEM16A inh 25, TMEM16A act -11
CN(CC1CCCO1)S(=O)(=O)c1ccc(C(=O)Nc2nc(-c3ccccn3)cs2)cc1 (stereo not given)	TMEM16A inh 25
